Assay results as given in PubChem BioAssay (NCI).
This is part of a sample that, as a whole, favours compounds with a hit. Of some 83,000 tested, about 20% had one in any assay.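 Results are percent growth after 48 hours of single-concentration exposure. 100 means growth as in untreated cells, lower positive values show inhibition; negative values down to -100 show cell death.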 A number with no mark means an inactive call. Calls of active or inactive are those of the source.

tested on: HCT-116 colon; test: NCI-60 one-dose screen, 48 h (100 = growth as untreated, 0 = no growth, -100 = all killed); conditions: 10 µM unless noted
Experimental: Growth inhibition of the HCT-116 human tumor cell line is measured as a screen for anti-cancer activity. Cells are grown in 96 well plates and exposed to the test compound for 48 hours. Compounds are tested at a single concentration, which is 10^-5 M for most compounds. The reported endpoint is percent growth (GI% or GIPRCNT), where numbers from 0 - 100% represent growth inhibition, and numbers from -100% - 0 represent cell death. For example, a value of 40 represents 60% growth inhibition. A value of 0 means no net growth occurred over the course of the experiment. A value of -40 indicates 40% of cells at the beginning of the experiment died by the end of the experiment. A value of -100 means all cells are dead at the end of the experiment.
NCI-60 Human Tumor Cell Lines Screen was performed using the standard one-dose NCI protocol, which is described in more detail at https://dtp.cancer.gov/discovery_development/nci-60/default.htm.
Compounds with GIPRCNT values below 10 were considered active. Activity score was based on GIPRCNT using the following formula: […]
Score is 0 for GIPRCNT values of 100 or above, 50 for GIPRCNT values of 0, and 100 for GIPRCNT values of -100.

**Q.** For `Nc1nc(I)c2ncn(C3OC(CO)C(O)C3O)c2n1` (stereo not given), which growth is on record?
**A.** 110%

**Q.** `N#Cc1c(NC(=O)c2cccc(C(F)(F)F)c2)sc2c1CCC(=O)C2` was tested. Which growth did it give?
**A.** -63.7% (active)

**Q.** `COc1ccc(-c2c(N)n[nH]c2-c2ccccc2O)cc1OC` was tested. Which growth did it give?
**A.** 94.9%

**Q.** For `C[C@@H]1C(=O)N(C[C@H](Cc2ccccc2)N(Cc2ccccc2)Cc2ccccc2)[C@]1(Cc1ccccc1)C(=O)OC(C)(C)C`, which growth is on record?
**A.** 40.6%

**Q.** Which growth does the source give for `Cc1nc(Nc2ccc(NC(=S)Nc3ccccc3)cc2)nc2nc(Nc3cccc(Cl)c3)[nH]c(=O)c12` here?
**A.** 94.4%

**Q.** With `CCc1nc2ccccc2[nH]1` as the molecule, how does the growth read?
**A.** 102%

**Q.** `CCCCCCNCc1cc(C(C)(C)C)cc(CNCCCCCC)c1O` was tested. Which growth did it give?
**A.** -90.8% (active)

**Q.** How did the growth turn out when `CO/C(=C1/NC(=O)C(Cc2ccc(O)c(Br)c2)N(C)C(=O)C(C)NC(=O)CCC/C=C(\C)CCC(C)OC1=O)c1ccccc1` (stereo not given) was run?
**A.** 8.19% (active)

**Q.** With `O=C(O)C1C[C@](O)(c2ccc(F)cc2)[C@@H](c2ccc(F)cc2)O1` (stereo not given in full) as the molecule, how does the growth read?
**A.** 100%

**Q.** With `CCCc1cc(=O)oc2c3c(c4c(c12)OC(C)(C)C=C4)O[C@@H](C)[C@H](C)C3=O` as the molecule, how does the growth read?
**A.** 35.8%

**Q.** For `CCCCN1CCN(c2ccc3nc(-c4ccc5nc(-c6cc(OC)c(OC)c(OC)c6)[nH]c5c4)[nH]c3c2)CC1`, which growth is on record?
**A.** 41.1%

**Q.** Which growth does the source give for `C=C(Cl)COC(=O)C(C)(C)O` here?
**A.** 99.4%

**Q.** How did the growth turn out when `COc1cc(C(=O)/C=C/c2c(C(F)(F)F)nc3ccccn23)cc(OC)c1OC` was run?
**A.** -84.3% (active)

**Q.** Which growth does the source give for `CN=C1C=CC(=C(c2ccc(N(C)C)cc2)c2ccc(N(C)C)cc2)C=C1` here?
**A.** -7.21% (active)

**Q.** `Cc1ccc(Nc2ccc(Nc3ccc(C)cc3S(=O)(=O)O)c3c2C(=O)c2ccccc2C3=O)c(S(=O)(=O)O)c1` was tested. Which growth did it give?
**A.** 87%

**Q.** How did the growth turn out when `COc1ccccc1C(=O)NC(=S)Nc1ccc(-c2nc3ccccc3[nH]2)cc1` was run?
**A.** 13.8%

**Q.** Which growth does the source give for `COc1cc(NC(=O)c2cc(O)c(CC=C(C)C)c(O)c2)cc2c1O[C@]1(C)CC[C@@H](O)C(C)(C)[C@H]1C2` here?
**A.** 23.8%

**Q.** Which growth does the source give for `Cc1nc(Nc2ccc(S(=O)(=O)Nc3cc(C)on3)cc2)c2ccccc2n1` here?
**A.** 109%

**Q.** For `CC(=O)c1ccc2c(c1)CCN2`, which growth is on record?
**A.** 100%

**Q.** `O=[N+]([O-])c1ccc(-c2cc3c(Nc4ccc(OCc5cccc(Cl)c5)c(Cl)c4)ncnc3s2)cc1` was tested. Which growth did it give?
**A.** 52%

**Q.** For `CNC(=O)c1c(NC(=O)c2ccc(C(C)(C)C)cc2)sc2c1CCC(=O)C2`, which growth is on record?
**A.** 0.171% (active)

**Q.** Which growth does the source give for `OC(c1cccc(OCc2ccccc2)c1)c1nnc(-c2ccccc2)o1` (stereo not given) here?
**A.** 101%

**Q.** For `O=C1N/C(=N/O)S/C1=C/c1cn(-c2ccccc2)nc1-c1ccccc1`, which growth is on record?
**A.** 82.4%

**Q.** With `COC(=O)/C(=C\c1ccc(OC)cc1)C(=O)N1c2ccccc2Sc2ccccc21` as the molecule, how does the growth read?
**A.** 23.3%

**Q.** `Clc1ccc(/C=N\N=c2\scc(-c3ccc(Cl)cc3)n2/N=C/c2ccc(Cl)cc2)cc1` was tested. Which growth did it give?
**A.** 90%

**Q.** For `CN1C[C@@H](c2ccc(Cl)cc2)[C@]2(NC(=S)N(c3ccc(F)c(Cl)c3)C2=O)[C@@]12C(=O)NC1C=CC(Cl)=C[C@H]12` (stereo not given in full), which growth is on record?
**A.** -49% (active)

**Q.** With `CN(C)c1ccc(/C=C/c2c(F)cccc2F)cc1` as the molecule, how does the growth read?
**A.** 91.8%

**Q.** For `O[C@H]1CO[C@H]2[C@@H]1OC[C@@H]2Oc1ccc(Nc2ccnc(Nc3ccc(O[C@H]4CO[C@H]5[C@@H]4OC[C@@H]5O)c(Cl)c3)n2)cc1Cl`, which growth is on record?
**A.** 9.14% (active)

**Q.** Which growth does the source give for `Cc1ccc(O)c(C(=O)c2ccccc2Cl)c1` here?
**A.** 99%

**Q.** Which growth does the source give for `COc1ccc(N(C)c2nc(Cl)nc3cnn(C)c23)cc1` here?
**A.** -18.4% (active)

**Q.** How did the growth turn out when `CC(C)(C)N1CC(OC(N)=O)C1` was run?
**A.** 99.4%

**Q.** `CCCN1CCN(c2ccc3nc(-c4ccc5nc(-c6ccc(OCC)c(OCC)c6)[nH]c5c4)[nH]c3c2)CC1` was tested. Which growth did it give?
**A.** -83.4% (active)

**Q.** For `COc1cc2nc(Nc3ccc(F)cc3)nc(N)c2cc1OC`, which growth is on record?
**A.** 89.4%

**Q.** `C/C(=N\NC(N)=S)c1nc2ccc(Cl)cc2[nH]1` was tested. Which growth did it give?
**A.** 35.6%

**Q.** With `COc1cc2c(c(OC)c1OC)C(=O)/C(=C/c1cc(C)c(O)c(C)c1)S2` as the molecule, how does the growth read?
**A.** 33.2%

**Q.** How did the growth turn out when `CC(=O)NCC(=O)Nc1ccc(-c2nnc3ccccn23)nc1.CC(=O)NCC(=O)Nc1ccc(-c2nnc3ccccn23)nc1.[Pt+2]` was run?
**A.** 95.4%

**Q.** How did the growth turn out when `O=c1ccn(C2OC(F)(CO)C(O)C2F)c(=O)[nH]1` (stereo not given) was run?
**A.** 104%

**Q.** For `O=C(NC(=S)Nc1ccc(-c2nc3ccccc3[nH]2)cc1)c1ccc2ccccc2c1`, which growth is on record?
**A.** 3.95% (active)

**Q.** With `COc1ccc(/C=N/NC(=O)Cn2c(-c3ccc(S(C)(=O)=O)cc3)nc3cc(Cl)ccc32)cc1` as the molecule, how does the growth read?
**A.** 11.8%

**Q.** Which growth does the source give for `COc1c(C)cnc(CSc2nc(-c3ccc(C)cc3)cn2-c2ccc(Cl)cc2)c1C` here?
**A.** 79.8%
